Results reported in PubChem BioAssay AID435019 (Southern Research Specialized Biocontainment Screening …, 2010).
In all, about 2,300 compounds went through this assay and about 1,200 (52%) were called active. So high a share suggests a set chosen from earlier hits. Some of the results follow. Measured potencies and affinities stand elsewhere. Values without a mark were called inactive. The rule behind the calls is not given here.

Assay: mammalian cell cytotoxicity, dose response, cytotoxicity control for M. tuberculosis inhibitor project (AID 435019);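 note: 0% = background wells and 100% = vehicle-treated cells; lower values mean fewer viable cells so more cytotoxicity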
Settings: cytotoxicity counter-screen; series mostly up to 40 µM; viability: at the top concentration

Row | Structure (SMILES) | viability
1 | CCOC(=O)CNC(=O)C(Cc1ccccc1)NC(=O)OCc1ccccc1 (centres undefined) | 90.7%
2 | COc1ccc(-c2cc(C3CCN(C(=O)OC(C)(C)C)CC3)[nH]n2)cc1 | 81.9%
3 | CCCCCc1ccc(-c2cn(Cc3cccc(OC)c3)nn2)cc1 | 85.2%
4 | COc1ccc(C(=O)OCCNC(=O)c2c(Cl)nc3ccccn23)cc1 | 83.8%
5 | CCOC(=O)c1sc2nc3n(c(=O)c2c1C)CCC(C)CC3 (centres undefined) | 84.2%
6 | COc1ccccc1NC(=O)C(C)OC(=O)/C=C/c1ccc2ccccc2n1 (centres undefined) | 91.6%
7 | CC(OC(=O)c1cc(Cl)ccc1[N+](=O)[O-])C(=O)NC(C)c1ccc(F)cc1 (centres undefined) | 80.7%
8 | Cn1c(=O)n(Cc2ccccc2)c(=O)c2c1nc1n2CCCN1C1CCCCC1 | 80%
9 | Cn1c(=O)c2cc(NCc3ccccc3)nnc2n(C)c1=O | 94%
10 | Cc1nn(-c2ccccn2)c2c1-c1nc(N3CCOCC3)ncc1CC2 | 99.9%
11 | CCOC(=O)CSc1ncc(OC)c(Sc2ccc(OC)cc2)n1 | 87.2%
12 | Cc1ccc(-c2c[n+](CC(=O)N3c4ccccc4Sc4ccccc43)c3n2CCC3)cc1 | 89.8%
13 | C=CCN1CC[C@]23c4c5ccc(O)c4O[C@H]2/C(=N/NC(=O)c2ccccc2)CC[C@@]3(O)[C@H]1C5 | 100%
14 | CCOC(=O)c1sc2ncnc(NCC(c3cccs3)N(C)C)c2c1C (centres undefined) | 82.4%
15 | Cc1c(Cl)c([N+](=O)[O-])nn1Cc1ccc(C(=O)N/N=C\c2cccc(Br)c2)o1 | 80.6%
16 | Cc1cc(C(=O)N/N=C/c2ccc(-c3ccc([N+](=O)[O-])cc3Cl)o2)n[nH]1 | 83%
17 | CCSCc1nnc(SCC(=O)Nc2cccc(SC)c2)n1C | 96.1%
18 | CCn1c(SCC(=O)Nc2ccc3c(c2)oc2ccccc23)nnc1-c1ccc(N)cc1 | 99.5%
19 | Clc1cc(Cl)cc(Nc2ncn[nH]2)c1 | 94.7%
20 | C/C(CC(=O)Nc1ccc(C)c(Cl)c1)=N\NC(=O)Cc1cnc(N)s1 | 91.1%

Row | Structure (SMILES) | viability
21 | COc1ccc(C(C)=O)cc1COC(=O)c1ccc2ccccc2n1 | 101%
22 | Cc1ccc(C)c(NNC(N)=S)c1 | 92.3%
23 | O=c1c2c(nc3nc(NCc4ccc(Cl)cc4)[nH]n13)CCC2 | 97.4%
24 | COc1ccc(CCNc2cc(-c3ccccc3)nc3ncnn23)cc1 | 93.8%
25 | COC(=O)CCCCC1SCC(NC(=O)c2ccccc2)C1=O (centres undefined) | 96.3%
26 | N#Cc1ccc(CN2CCN(CC(=O)NCCc3ccc(Cl)cc3Cl)CC2)cc1 | 90.2%
27 | COc1ccc(SN=C2C(C)=CC(=O)C=C2C)cc1 | 96.5%
28 | COC(=O)C1C(O)C(C)C(O)C(C)/C=C\C=C(/C)C(=O)Nc2c(C)c(OC(C)=O)c3c(c2O)C(=O)C(C)=C2OCOC(=C23)/C(C)=C/C(C)(O)C(O)C(C)C1O (centres undefined) | 91.8%
29 | CCc1ccc(/C(C)=N/Nc2cc(Cl)nc(C)n2)cc1 | 82.6%
30 | C/C(=N/Nc1ccnc2cc(Cl)ccc12)c1ccc(O)cc1 | 86.5%
31 | Cc1ccc2c(c1)nnn2C1CCN(CC(=O)N2CCN(c3ccc(F)cc3)CC2)CC1 | 80.5%
32 | c1ccc(CCN2CN=C(Nc3nc4ccccc4o3)NC2)cc1 | 87.5%
33 | C/C(O)=C\c1nc2ccccc2oc1=O | 87%
34 | CN1CCC(=NNC(=O)C(=O)Nc2ccccc2F)CC1 | 96%
35 | O=C(CCN1C(=O)/C(=C/c2ccccc2)SC1=S)Nc1ccccn1 | 102%
36 | O=C(COC(=O)C1=COCCO1)Nc1cccc(Oc2ccccc2)c1 | 94.6%
37 | CCOc1ccc2nc(/N=C/c3nc(-c4ccccc4)oc3O)sc2c1 | 94.5%
38 | Cc1ccc(-c2nnc(C)c(N3CCCC3)n2)cc1 | 94.6%
39 | O=C(c1cc2ccccc2o1)N1CCN(S(=O)(=O)c2ccc(Cl)s2)CC1 | 81.6%
